Results as given in PubChem BioAssay (NCI).
About 83,000 compounds went through this panel and 20% of them were active in at least one assay; those are over-represented in the sample as a whole.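 Cells were grown in 96-well plates and exposed to the test compound at a single concentration for 48 hours; results are reported as percent growth, with values below 10 considered active.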 Active and inactive are the calls of the source.

Columns and labels:
Assay in all cases: NCI-60 one-dose screen, 48 h (100 = growth as untreated, 0 = no growth, -100 = all killed)
Details in all cases: 10 µM
RXF 393 renal = system: RXF 393 renal
SK-MEL-5 melanoma = system: SK-MEL-5 melanoma
UO-31 renal = system: UO-31 renal
ACHN renal = system: ACHN renal
CCRF-CEM leukemia = system: CCRF-CEM leukemia
OVCAR-4 ovarian = system: OVCAR-4 ovarian
MCF7 breast = system: MCF7 breast
HCT-116 colon = system: HCT-116 colon
HCC-2998 colon = system: HCC-2998 colon
KM12 colon = system: KM12 colon
HCT-15 colon = system: HCT-15 colon
LOX IMVI melanoma = system: LOX IMVI melanoma
T-47D breast = system: T-47D breast
SNB-75 CNS = system: SNB-75 CNS
U251 CNS = system: U251 CNS
UACC-62 melanoma = system: UACC-62 melanoma

Measured: growth

O=C(c1ccc(Cl)cc1)C(c1c[nH]c2ccccc12)c1c[nH]c2ccccc12
active: RXF 393 renal -82.1% | SK-MEL-5 melanoma -58.3% | UO-31 renal -94.6% | ACHN renal -99.9% | CCRF-CEM leukemia 2.45% | OVCAR-4 ovarian 7.15% | MCF7 breast -69.3% | HCT-116 colon -91.4% | HCC-2998 colon -89.6% | KM12 colon -5.68%

Fc1ccc(-c2csc(Nc3cccc(Nc4nc(-c5ccc(F)cc5)cs4)c3)n2)cc1
inactive: RXF 393 renal 75.5% | HCT-15 colon 52.5% | SK-MEL-5 melanoma 61.2% | ACHN renal 51.8% | CCRF-CEM leukemia 59.1% | OVCAR-4 ovarian 55.7% | MCF7 breast 24.7% | HCT-116 colon 57.7% | HCC-2998 colon 35.2% | KM12 colon 37.6%

Cn1cc(-c2cc(N)n3nc(-c4cn(C)c5ccccc45)cc3n2)c2cc(F)ccc21
active: RXF 393 renal -76.3% | SK-MEL-5 melanoma -87.9% | LOX IMVI melanoma -86.2% | ACHN renal -89.4% | CCRF-CEM leukemia -9.43% | OVCAR-4 ovarian -38.2% | MCF7 breast -56.2% | HCT-116 colon -92.1% | HCC-2998 colon -80.5% | KM12 colon -69.1%

Cc1ccc(S(=O)(=O)N2CCN(S(=O)(=O)c3oc(-c4ccccc4)nc3C#N)CC2)cc1
inactive: RXF 393 renal 87.6% | HCT-15 colon 82.5% | SK-MEL-5 melanoma 63.7% | UO-31 renal 61.7% | CCRF-CEM leukemia 75.7% | OVCAR-4 ovarian 71.8% | T-47D breast 60.8% | MCF7 breast 47.6% | HCT-116 colon 84.6% | HCC-2998 colon 106% | KM12 colon 82.5%

CC1[C@H]2[C@H](C[C@H]3[C@@H]4CC=C5c6sc(Nc7cccc(Cl)n7)nc6CC[C@]5(C)[C@H]4CC[C@@]32C)O[C@]12CC[C@@H](C)CO2 (some centres undefined)
inactive: RXF 393 renal 123% | SK-MEL-5 melanoma 59.3% | LOX IMVI melanoma 79.6% | UO-31 renal 85.4% | ACHN renal 96.4% | CCRF-CEM leukemia 66.6% | OVCAR-4 ovarian 104% | HCT-116 colon 76.3% | HCC-2998 colon 102% | KM12 colon 84.9%
active: MCF7 breast -66.6%

Cc1ccc(-c2nc(C#N)c(S(=O)(=O)N3CCN(S(C)(=O)=O)CC3)o2)cc1
inactive: SNB-75 CNS 107% | U251 CNS 78.7% | SK-MEL-5 melanoma 55.2% | UACC-62 melanoma 53.4% | UO-31 renal 26.7% | OVCAR-4 ovarian 48.1% | HCC-2998 colon 92.9% | KM12 colon 92.5%
active: RXF 393 renal -35.2% | CCRF-CEM leukemia 7.57% | T-47D breast -52.4% | MCF7 breast 5.73% | HCT-116 colon -74%

COc1ccc(C2c3sc4ccc(C)cc4c3Oc3nc[nH]c(=O)c32)cc1 (centres undefined)
inactive: RXF 393 renal 85.7% | SK-MEL-5 melanoma 88.8% | UACC-62 melanoma 59.2% | LOX IMVI melanoma 92.5% | CCRF-CEM leukemia 91.7% | OVCAR-4 ovarian 85.3% | T-47D breast 83.4% | MCF7 breast 69.6% | HCT-116 colon 90.2% | HCC-2998 colon 94% | KM12 colon 61.1%

O=C(O)CCN1C(=O)/C(=C/C=C/c2ccc([N+](=O)[O-])o2)SC1=S
inactive: SNB-75 CNS 24.2%

COc1cc(-c2nc3ccc(C)cc3[nH]2)ccc1OCc1nnc(-c2ccccc2Br)o1
active: RXF 393 renal 1.93%
inactive: SNB-75 CNS 112% | U251 CNS 57.7% | SK-MEL-5 melanoma 41.1% | UACC-62 melanoma 92% | LOX IMVI melanoma 71.8% | UO-31 renal 61.8% | CCRF-CEM leukemia 19.4% | OVCAR-4 ovarian 80.7% | T-47D breast 28% | MCF7 breast 44.4% | HCT-116 colon 61% | HCC-2998 colon 77.2% | KM12 colon 65.9%

CCn1c(SCC(=O)Nc2ccc(-c3nc4ccccc4[nH]3)cc2)nc2ccccc2c1=O
inactive: CCRF-CEM leukemia 44.7%
active: RXF 393 renal -87.1% | SNB-75 CNS -94.2% | U251 CNS -74.9% | SK-MEL-5 melanoma -51.2% | LOX IMVI melanoma -63% | UO-31 renal -95.4% | OVCAR-4 ovarian -84.1% | T-47D breast -58.2% | MCF7 breast -71.7% | HCT-116 colon -81.4% | HCC-2998 colon -31.6% | KM12 colon -14.5%
